Six1-Eya2 blk: qHTS Assay for Inhibitors of the Six1/Eya2 Interaction; activity change, % (no concentration beside the values); hit rate 0.56% among 360,000; AlphaScreen GST-Six1/His-Eya2 binding, biochemical; hits give low values; AID 651725, 2012; Homeobox protein SIX1 (Homo sapiens) + Protein phosphatase EYA2 (Homo sapiens), …; in the data active = activity change below about -65%; inconclusive = mostly about -30% to -63%; also: % is scaled to controls: 0 for no effect and ±100 for the full control effect
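AlphaScreen luminescence read after one hour at 37 °C in darkness. Pin-transferred compounds met GST-Six1 and His-Eya2 protein (5X stock 250 nM/500 nM) plus glutathione donor and Ni-chelate acceptor beads (5X, 50 ug/mL).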
CtBP-E1A blk: qHTS Assay for Inhibitors of the CtBP/E1A Interaction | hit rate 0.49% among 340,000 | activity change, % (no concentration beside the values) | AID 651724, 2012 | AlphaScreen GST-E1A/His-CtBP binding, 1536-well; hits give low values; in the data active = activity change below about -65%; inconclusive = mostly about -30% to -63%; also: % is scaled to controls: 0 for no effect and ±100 for the full control effect
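Homogeneous bead-based format: GST-tagged E1A captured on glutathione donor beads, His-tagged CtBP on nickel acceptor beads; compounds precede bead addition by 2 h at 37 °C.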
JMJD2A Tudor inh: qHTS Assay for Inhibitors of JMJD2A-Tudor Domain | Lysine-specific demethylase 4A (Homo sapiens), O75164 | AlphaScreen JMJD2A-Tudor / H3K4me3 peptide binding | Potency, µM (series often up to 114 µM), without a hit: top-dose activity change, negative = inhibition, most hits filed as inhibitors | hit rate 4.4% among 390,000; also: potency is read from the fitted curve at half-maximal effect; % is scaled to controls: 0 for no effect and ±100 for the full control effect; nearly all actives have a fitted effect of over 50% in size
BAZ2B inh: qHTS Assay for Inhibitors of BAZ2B; AlphaScreen BAZ2B-H3K14Ac peptide displacement; Bromodomain adjacent to zinc finger domain protein 2B (Homo sapiens), Q9UIF8; Potency, µM (highest dose often 114 µM), for the others: top-dose activity change, negative = inhibition, actives largely listed as inhibitors; AID 504333, 2011; hit rate 4.4% among 360,000; also: potency is read from the fitted curve at half-maximal effect; % is scaled to controls: 0 for no effect and ±100 for the full control effect; nearly all actives have a fitted effect of over 60% in size
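AlphaScreen luminescence quantifies BAZ2B engagement of H3K14Ac peptide; the protein and biotinylated peptide are both at 50 nM final, buffer PBS pH 7.4 with 0.01% Tween-20, all steps at room temperature.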
G9a inh: qHTS Assay for Inhibitors of Histone Lysine Methyltransferase G9a | Histone-lysine N-methyltransferase EHMT2 (Homo sapiens), Q96KQ7 | G9a H3K9 monomethylation, AlphaScreen, 2 h | Potency, µM (titrated, usually from 102 µM), inactives show at the highest dose activity, negative = inhibition, actives largely listed as inhibitors | hit rate 8.8% among 350,000; also: potency is read from the fitted curve at half-maximal effect; % is scaled to controls: 0 for no effect and ±100 for the full control effect; nearly all actives have a fitted effect of over 75% in size
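Methyltransferase reactions run at room temperature for 2 h (20 nM enzyme, 500 nM biotin-H3K9 peptide, 20 uM SAM) after a 15 min compound preincubation; product detected by AlphaScreen beads and anti-H3K9me1 antibody.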
HP1b binding inh: HTS for Inhibitors of HP1-beta Chromodomain Interactions with Methylated Histone Tails. Chromobox protein homolog 1 (Homo sapiens), P83916. Potency, µM (series often up to 114 µM), for the others: at the highest dose activity change, negative = inhibition, most hits filed as inhibitors. hit rate 0.56% among 390,000. AlphaScreen HP1-beta / biotin-H3K9me3 peptide binding; also: potency is read from the fitted curve at half-maximal effect; nearly all actives have a fitted effect of over 70% in size
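HP1-beta protein (50 nM final) preincubated 30 min at room temperature with biotinylated H3(1-18)K9me3 peptide (50 nM) in PBS pH 7.4, 0.01% Tween-20, then compound added for 30 min. AlphaScreen streptavidin donor/nickel chelate acceptor beads (10 ug/mL final), 30 min dark, luminescence read.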
The depositor's hits bear a star; [ ] = remark or other dose. Only some compounds are listed: those with a hit (about 10% of all), similar ones and a draw of the others. Unless noted, calls follow the shape of the dose curve; as a rule, active = well fitted inhibition curve with a large enough effect; inconclusive = small, poorly fitted or top-dose-only effect; inactive = no such curve, though single readings can be large or run the other way.

For Cc1cc(C)c2c(CC(=O)Nc3c(C(=O)Nc4ccc(Cl)cc4)oc4ccccc34)coc2c1 the results were JMJD2A Tudor inh -21.5%, BAZ2B inh -8.0%, G9a inh -7.4%[59 µM] and HP1b binding inh -2.0%.
For N#C/C(=C/c1ccc(O)c(O)c1)C(=O)OC/C=C/c1ccccc1 the results were G9a inh 1.58µM*.
For Cc1ccc(Cl)cc1N1CCN(C(=O)c2cc(S(=O)(=O)N3CCCCC3)cn2C)CC1 the results were JMJD2A Tudor inh inconclusive, BAZ2B inh inconclusive, G9a inh -37.6%[59 µM] and HP1b binding inh -0.9%[57 µM].
COc1cccc(Oc2cc(Cl)nc(N)n2)c1 was read as Six1-Eya2 blk 4.1, CtBP-E1A blk 0.6, JMJD2A Tudor inh -15.8%, BAZ2B inh -15.9%, G9a inh 76.6% and HP1b binding inh 30.3%.
CCOC(=O)c1[nH]cnc1C(=O)Nc1ccc([N+](=O)[O-])cc1 was read as Six1-Eya2 blk -10.0, CtBP-E1A blk -6.6, JMJD2A Tudor inh inconclusive, BAZ2B inh inconclusive, G9a inh 79.4µM* and HP1b binding inh 14.4%.
For COc1ccccc1N1CCN(/N=C\c2cccnc2)CC1 the results were Six1-Eya2 blk 4.5, CtBP-E1A blk -2.9, JMJD2A Tudor inh inconclusive, BAZ2B inh 79.4µM*, G9a inh 39.8µM* and HP1b binding inh 16.8%.
CC1Cc2ccccc2N1C(=O)COC(=O)c1ccco1 (stereo not given) was read as Six1-Eya2 blk 41.2 and CtBP-E1A blk 0.0.
Cc1ccc(Nc2ncccc2C(N)=O)cc1[N+](=O)[O-] was read as Six1-Eya2 blk -3.5, CtBP-E1A blk 1.3, JMJD2A Tudor inh -14.7%, BAZ2B inh -30.1%, G9a inh 35.5µM* and HP1b binding inh -11.6%.
O=C(O)c1ccc([N+](=O)[O-])c2c1C(=O)c1ccccc1C2=O was read as Six1-Eya2 blk -18.7, CtBP-E1A blk -18.8, JMJD2A Tudor inh -25.8% and HP1b binding inh 14.4%.
Cc1cc(C)n2c(Nc3ccc4c(c3)OCCO4)c(-c3ccc(Cl)cc3)nc2n1 was read as JMJD2A Tudor inh inconclusive, BAZ2B inh -4.2%, G9a inh 1.4%[59 µM] and HP1b binding inh 8.9%.
`N#CC1=C(N)C(C#N)(C#N)C(c2ccc[nH]2)C2CCCC=C12` (stereo not given) gave Six1-Eya2 blk -17.2, CtBP-E1A blk -13.5, JMJD2A Tudor inh -31.3%, BAZ2B inh -14.4%, G9a inh 35.5µM* and HP1b binding inh 6.5%.
`CCOC(=O)c1c(-c2cccc3ccccc23)csc1NC(=O)C1C2CCC(O2)C1C(=O)O` (stereo not given) gave Six1-Eya2 blk -5.2, CtBP-E1A blk 3.8, JMJD2A Tudor inh -6.6%, BAZ2B inh -21.8%, G9a inh 1.3%[59 µM] and HP1b binding inh 26.4%.
Screening CCCCN(C(=O)c1ccc2c(c1)OCCO2)c1c(N)n(CC(C)C)c(=O)[nH]c1=O returned Six1-Eya2 blk -1.3, CtBP-E1A blk 5.6, JMJD2A Tudor inh 0.0%, BAZ2B inh -4.1%, G9a inh 44.7µM* and HP1b binding inh 38.5%.
O=C(CCn1c(=S)[nH]c2ccccc2c1=O)NCCc1ccccc1 was read as Six1-Eya2 blk 3.0, CtBP-E1A blk -3.6, JMJD2A Tudor inh -1.7%, G9a inh -31.0% and HP1b binding inh 26.2%.
Screening Cn1nnnc1Sc1ncnc2scc(-c3ccccc3)c12 returned Six1-Eya2 blk -3.1, CtBP-E1A blk 3.1, JMJD2A Tudor inh -3.4%, BAZ2B inh 2.1%, G9a inh 15.8%[59 µM] and HP1b binding inh 17.0%.
COc1ccc(C2=CC3=C(Br)C(=O)C(C)(OC(=O)c4ccco4)C(=O)C3=CO2)cc1 (stereo not given) was read as Six1-Eya2 blk inconclusive, CtBP-E1A blk -1.5, JMJD2A Tudor inh 28.2µM*, BAZ2B inh 44.7µM*, G9a inh inconclusive and HP1b binding inh inconclusive.
For CC(C)n1c(C(O)c2ccc3c(c2)OCO3)nc2ccccc21 (stereo not given) the results were Six1-Eya2 blk -0.9, CtBP-E1A blk 3.6, JMJD2A Tudor inh -30.1%, BAZ2B inh -31.8%, G9a inh 70.8µM* and HP1b binding inh 8.6%.
CCN(CC)c1ccc(N2C(=O)/C(=C\c3cccs3)SC2=S)cc1 was read as Six1-Eya2 blk -16.9, CtBP-E1A blk -8.1, JMJD2A Tudor inh -20.5%, BAZ2B inh -33.5%, G9a inh 6.9%[59 µM] and HP1b binding inh 14.8%.
CC(=O)c1ccc(S(=O)(=O)Nc2ccc(N3CCOCC3)cc2)cc1 was read as Six1-Eya2 blk 6.6, CtBP-E1A blk -1.6, JMJD2A Tudor inh -26.7%, BAZ2B inh -31.8%, G9a inh 28.2µM* and HP1b binding inh -18.9%.
`CCN(CC)CCN1C(=O)C(O)=C(C(=O)c2sc(C)nc2C)C1c1cccnc1` (stereo not given) gave Six1-Eya2 blk 2.6, CtBP-E1A blk -0.7, JMJD2A Tudor inh -18.1%, BAZ2B inh 1.2%, G9a inh -28.0%[12.7 µM] and HP1b binding inh 7.1%.
Nc1nc(N2CCCCC2)nc2ccccc12 was read as Six1-Eya2 blk 8.5, CtBP-E1A blk -4.1, JMJD2A Tudor inh -5.7%, BAZ2B inh -4.2%, G9a inh 50.1µM* and HP1b binding inh 25.2%.
O=C(Oc1ccc(Br)cc1C(=S)N1CCOCC1)c1ccccc1 was read as Six1-Eya2 blk -14.3, CtBP-E1A blk -19.8, JMJD2A Tudor inh -20.1%, BAZ2B inh 10.2%, G9a inh 44.7µM* and HP1b binding inh -14.6%.
Cc1cc(C(=O)Nc2ccccc2C(=O)O)ccc1NC(=O)COc1ccccc1Cl was read as Six1-Eya2 blk -1.2, CtBP-E1A blk -3.8, JMJD2A Tudor inh -6.2%, BAZ2B inh -4.7%, G9a inh 22.4µM* and HP1b binding inh 24.1%.
`CC1(CC(=O)N/N=C/c2cc([N+](=O)[O-])c(O)cc2O)OCCO1` gave Six1-Eya2 blk -89.1*, JMJD2A Tudor inh inconclusive, BAZ2B inh 50.1µM*, G9a inh 39.8µM* and HP1b binding inh 8.91µM*.
Screening CCOC(=O)c1c(CN(C)C)n(-c2ccc(C)cc2)c2cc(Br)c(O)cc12 returned Six1-Eya2 blk -16.7, CtBP-E1A blk -1.2, JMJD2A Tudor inh inconclusive, BAZ2B inh -37.2%, G9a inh 13.9%[59 µM] and HP1b binding inh -33.8%.
`O=C(c1ccc(-c2ccccc2)cc1)c1ccccc1C(=O)N1CCOCC1` gave Six1-Eya2 blk 0.1, CtBP-E1A blk 1.0, JMJD2A Tudor inh -10.1%, BAZ2B inh -30.9%, G9a inh -29.5%[2.33 µM] and HP1b binding inh 24.7%.
